Source: PubChem (National Center for Advancing Translational Sciences (NCATS))
D3 antag = antagonists of human D3 dopamine receptor | P35462 | D3R cells, DiscoveRx beta-arrestin luminescence, antagonist mode; active compounds read low | max response, negative = inhibition, % | actives 2.5% (n = 360,000); in the data active = max response below about -50%; inconclusive = no clear call, values can overlap the other calls; note: % is set by controls: 0 for no effect and ±100 for the full control effect
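Cells expressing the human receptor were seeded at 1500 cells/well, incubated overnight at 37 degrees C in 5% CO2, then exposed to library compounds with dopamine controls for 90 minutes at 37 degrees C before luminescent detection.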
D1 agonist = agonists of human D1 dopamine receptor; P21728; HEK293 T-REx D1 cells, calcium flux, agonist mode; activation, % at 2 µM; actives 1% (n = 360,000); in the data active = activation above about 30%; note: 0% is about no effect
Target sequence (P21728 whole entry, looked up): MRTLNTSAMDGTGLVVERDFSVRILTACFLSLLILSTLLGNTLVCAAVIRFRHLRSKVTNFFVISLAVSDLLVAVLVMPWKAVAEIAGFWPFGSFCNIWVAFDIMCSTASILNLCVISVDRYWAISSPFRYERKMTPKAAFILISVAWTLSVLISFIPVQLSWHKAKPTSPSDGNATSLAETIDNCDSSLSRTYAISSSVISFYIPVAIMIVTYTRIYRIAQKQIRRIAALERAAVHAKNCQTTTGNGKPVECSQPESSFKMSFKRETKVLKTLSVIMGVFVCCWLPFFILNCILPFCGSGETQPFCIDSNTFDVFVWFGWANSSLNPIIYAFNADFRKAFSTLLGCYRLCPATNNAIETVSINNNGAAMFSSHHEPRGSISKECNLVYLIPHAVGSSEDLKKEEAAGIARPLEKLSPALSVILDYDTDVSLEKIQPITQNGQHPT
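Inducible HEK293 T-REx D1 cells, force-coupled to calcium signalling, were plated at 4000 cells/well with tetracycline and held overnight at 30 C. After no-wash calcium dye loading, compound-evoked calcium rise over 180 s flagged agonists.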
D1 PAM = enhances dopamine response at the human D1 receptor; potentiation, % at 10 µM; actives 0.036% (n = 360,000); P21728; HEK293 TREx D1 cells, calcium flux, dopamine EC20 potentiation; in the data active = potentiation above about 30%; note: 0% is about no effect
D1 antagonist = antagonists of human D1 dopamine receptor; AID 504652; HEK293 TREx D1 cells, calcium flux, dopamine EC80; active compounds read low; actives 3.2% (n = 360,000); activity change, negative = inhibition, % at 10 µM; P21728; in the data active = activity change below about -30%; note: % is set by controls: 0 for no effect and ±100 for the full control effect
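Using tetracycline-induced force-coupled D1 Hek293 cells and a calcium dye, signals were followed for 180 s after compound, then for 180 s after EC80 dopamine, to detect inhibitors.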
D3 ag = agonists of human D3 dopamine receptor; P35462; D3R DiscoveRx beta-arrestin cells, luminescence, 90 min; max activation, %; actives 0.58% (n = 410,000); in the data active = max activation above about 30%; note: 0% is about no effect
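Agonist mode: compounds and dopamine controls were applied to plated cells for 90 min at 37 degrees C after an overnight attachment at 1500 cells/well. Luminescent read-out followed 30 - 60 minutes at room temperature with DiscoveRx detection reagent.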
Active calls of the source: *; ? = inconclusive; nt = no result shown; ! = repeats disagree. An excerpt weighted towards active compounds, which were near 6.1% of everything screened.

SMILES	D3 antag	D1 agonist	D1 PAM	D1 antagonist	D3 ag
C=CCNC(=O)CN1CCN(C(c2ccccc2)c2ccccc2)CC1	-1	2	-2	-2	-25
CCCCCCc1c(C)c2ccc(OCC(=O)N3CCC[C@H]3C(=O)O)c(C)c2oc1=O	-14	2	-1	-6	-39
O=C(CNC(c1ccccc1)c1ccccc1)Nc1c(F)cccc1F	-7	0	-4	-38*	1
O=S(=O)(Cc1cc(-c2ccccc2Cl)no1)c1ccccc1	-2	37*	-9	-21	1
CC(Oc1ccccc1)C(=O)Nc1ccc(NC(=O)c2ccccc2)cc1 (centres undefined)	?	4	2	-1	-8
O=C(NCC(c1ccco1)N1CCc2ccccc2C1)C(=O)Nc1ccccc1 (centres undefined)	-90*	3	3	-23	-34
O=C(COc1ccc(Br)cc1)NCCCNC(=O)c1cccnc1	-17	0	-3	-2	5
C=CCNc1nc(N)c(C(=C(C#N)C#N)c2ccc(Br)cc2)s1	3	1	-13	-32*	1
Cc1c(C(=O)NCc2ccccc2CN2CCCC2)oc2ccc(F)cc12	-18	6	nt	-32*	-15
Cc1cccc(N2CCN(C(=O)c3cn(C)c4ccc(S(=O)(=O)N(C)C)cc4c3=O)CC2C)c1 (centres undefined)	nt	-1	6	5	-6
COc1ccc(OCC(=O)Nc2cccc(-c3nc4ccccc4s3)c2C)cc1	nt	35*	-1	-16	9
OC(CNCC1CCCO1)Cn1c2ccc(Cl)cc2c2cc(Cl)ccc21 (centres undefined)	4	28	-13	-32*	-2
Cc1ccccc1C(=O)Nc1ccc(C(=O)OCc2cc(=O)n3nc(C4CC4)sc3n2)cc1	nt	9	1	-3	8
Cc1cc(N)n(-c2cc(C)c3ccccc3n2)n1	16	4	7	6	-16
COc1cc(C(C)=O)ccc1OCC(O)CN1CCN(S(=O)(=O)c2ccccc2)CC1 (centres undefined)	-10	0	0	-31*	3
COc1cc(S(=O)(=O)N2CCN(C)CC2)ccc1Cl	-87*	-3	-4	9	0
Cc1ccc(-c2cc(-c3n[nH]c(=S)n3C)c3ccccc3n2)cc1	-23	1	-5	-37*	-18
CCc1ccc(C(=O)N/N=C/c2ccncc2)s1	-9	0	-1	-6	-14
S=c1sc2c(Cl)ncnc2n1-c1ccccc1	-61*	2	-12	-44*	-6
Cc1ccc2c(c1)/C(=C/c1ccccc1C)C(=O)N2	-14	2	0	-31*	4
O=C(CCc1ccccc1)Nc1cc(C(F)(F)F)ccc1Cl	3	4	1	-12	-6
[C-]#[N+][C@H](O[C@@H]1O[C@H](CO)[C@@H](O)[C@H](O)[C@H]1O)c1ccccc1	-1	nt	nt	nt	-18
CCOc1ccc(S(=O)(=O)N2CCCC2)cc1	3	-2	-1	nt	13
CCCSc1oc(-c2ccco2)nc1S(=O)(=O)c1ccc(C)cc1	0	3	-7	0	4
CCCOCc1cc(CN2CCN(c3cccc(Cl)c3)CC2)c(O)c2ncccc12	nt	3	-1	-2	-16
SMILES	D3 antag	D1 agonist	D1 PAM	D1 antagonist	D3 ag
CCOc1ccc(N(C(C)C(=O)NN=C2CCCCCCC2)S(C)(=O)=O)cc1 (centres undefined)	0	0	-8	-33*	3
O=C(NCC1OCCc2ccccc21)c1ccc(NC(=O)c2ccccc2Cl)cc1 (centres undefined)	-13	12	-4	-37*	2
COCCNC(=O)c1ccc(CN2CCc3ccccc3C2)cc1	?	1	0	19	-15
S=C(NC1CCCC1)N1CCN(C/C=C/c2ccccc2)CC1	15	16	-10	-36*	-4
CC(C)OC(=O)CSc1nnc(-c2cccnc2)n1N	-11	2	-5	-31*	7
COc1cccc(N2CCN(C3C(=O)c4ccccc4N3C(C)=O)CC2)c1 (centres undefined)	nt	1	0	-11	2
CC1CCN(C(=O)Cn2nnc(-c3ccc(C(C)C)cc3)n2)CC1	25	12	-3	1	3
